Experimental data as given in the supplement of paper PMC10646978.
± gives the standard deviation.

These compounds were tested on RAW-Dual (murine macrophage reporter line) (assay: IRF reporter (Lucia luciferase) activity fold change vs agonist alone; higher = enhanced IRF activity). Settings: modulator concentration 10 µM; agonist: LPS 0.1 ug/mL.
Procedure, shortened: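 Compound reached 10 μM final in each well by pin transfer, onto RAW-Dual murine macrophage reporter cells seeded at 50 000 per well in 384-well plates. After 1 hour at 37 °C, the cells were stimulated overnight with a PRR agonist. SEAP in the supernatant was read with QUANTI-Blue at 620 nm absorbance for NF-κB, and Lucia luciferase was read with QUANTI-Luc luminescence for IRF. Each signal was turned into fold change against the mean agonist-only control on the same plate, and two replicate plates were averaged with propagated errors.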

**Q.** How did the IRF reporter turn out when `CN(C)CCNC(=O)C(=O)NC(c1ccccc1)c1ccccc1` was run?
**A.** 1.03 ± 0.091

**Q.** With `Cc1nc2n(c(=O)c1CCN1CCC(c3noc4cc(F)ccc34)CC1)CCCC2O` (stereo not given) as the compound, how does the IRF reporter read?
**A.** 1.26 ± 0.14

**Q.** For `Cc1cnc2c(c1N1CCC(Cc3ccccc3)CC1)c(=O)n(C)c(=O)n2C`, which IRF reporter is on record?
**A.** 1.01 ± 0.088

**Q.** Which IRF reporter does the source give for `COc1ccccc1OCC(O)CN1CCN(CC(=O)Nc2c(C)cccc2C)CC1` (stereo not given) here?
**A.** 0.996 ± 0.061

**Q.** `COc1ccccc1N1CCN(CC(O)COc2cccc3ccccc23)CC1.Cl.Cl` (stereo not given) was tested. Which IRF reporter did it give?
**A.** 1.17 ± 0.34

**Q.** For `COC(=O)C1=C(C)NC(C)=C(C(=O)OC(C)(C)CN(C)CCC(c2ccccc2)c2ccccc2)C1c1cccc([N+](=O)[O-])c1.Cl` (stereo not given), which IRF reporter is on record?
**A.** 1.69 ± 0.37

**Q.** `CC[C@@H]1C(=O)N(C)c2cnc(Nc3ccc(C(=O)N[C@H]4CC[C@H](N5CCN(CC6CC6)CC5)CC4)cc3OC)nc2N1C(C)C` was tested. Which IRF reporter did it give?
**A.** 0.0624 ± 0.0084

**Q.** `O=C(O)c1cc2ccccc2[nH]1` was tested. Which IRF reporter did it give?
**A.** 0.975 ± 0.14

**Q.** For `CCCOc1ccc(-c2ccc(-c3nc(Cc4ccc(OC)c(OC)c4)no3)cc2)cc1`, which IRF reporter is on record?
**A.** 1.08 ± 0.063

**Q.** With `Cc1ccc(S(=O)(=O)n2cnc3ccccc32)cc1C` as the compound, how does the IRF reporter read?
**A.** 1.37 ± 0.12

**Q.** With `CNCC[C@@H](Oc1cccc2ccccc12)c1cccs1` [Prestw-1708] as the compound, how does the IRF reporter read?
**A.** 1.11 ± 0.16

**Q.** `CNC(=NC#N)NCCSCc1nc[nH]c1C` was tested. Which IRF reporter did it give?
**A.** 1.21 ± 0.14

**Q.** For `CC(=NN1CCN(Cc2cccc3ccccc23)CC1)c1ccc(O)cc1`, which IRF reporter is on record?
**A.** 0.946 ± 0.1

**Q.** `Nc1nc(N)c2nc(-c3ccccc3)c(N)nc2n1` was tested. Which IRF reporter did it give?
**A.** 1.17 ± 0.27

**Q.** With `O=C(O)CCCCC1SCC2NC(=O)NC21` (stereo not given) as the compound, how does the IRF reporter read?
**A.** 1.18 ± 0.075

**Q.** With `c1ccc(OCCOc2ccc(Nc3ccnc4cc5ccccc5cc34)cc2)cc1` as the compound, how does the IRF reporter read?
**A.** 1.48 ± 0.13

**Q.** Which IRF reporter does the source give for `CC(C)(C)NCC(=O)Nc1ccc(S(N)(=O)=O)cc1` here?
**A.** 1.52 ± 0.098

**Q.** `CC(=O)Nc1ccc(S(=O)(=O)N2CCC(Oc3cc(C)nc(C)n3)C2)cc1` (stereo not given) was tested. Which IRF reporter did it give?
**A.** 0.936 ± 0.12

**Q.** Which IRF reporter does the source give for `O=Cc1c[nH]c2ccccc12` here?
**A.** 1.25 ± 0.26

**Q.** With `CN(C)CC(c1ccc(O)cc1)C1(O)CCCCC1` (stereo not given) as the compound, how does the IRF reporter read?
**A.** 1.44 ± 0.32

**Q.** `CCC1OC(=O)C(C)C(OC2CC(C)(OC)C(O)C(C)O2)C(C)C(OC2OC(C)CC(N(C)C)C2O)C(C)(O)CC(C)CN(C)C(C)C(O)C1(C)O` (stereo not given) was tested. Which IRF reporter did it give?
**A.** 0.948 ± 0.11

**Q.** With `Cc1cc(C(=O)NCc2sc(-c3ccccc3Cl)nc2C)c(C)o1` as the compound, how does the IRF reporter read?
**A.** 1.11 ± 0.25

**Q.** How did the IRF reporter turn out when `COc1cc2ncnc(Nc3ccc(F)c(Cl)c3)c2cc1OCCCN1CCOCC1.Cl` was run?
**A.** 0.835 ± 0.1

**Q.** `CN(C)c1nc(CNC(=O)CSc2nc3ccccc3o2)nc(N(C)C)n1` was tested. Which IRF reporter did it give?
**A.** 1.05 ± 0.063

**Q.** With `CCOc1ccc2nc(NC(=O)c3ccc(Br)cc3F)sc2c1` as the compound, how does the IRF reporter read?
**A.** 1.05 ± 0.067

**Q.** `CCS(=O)(=O)c1ccc(-c2ccc(NC(=O)c3cccc(OC)c3OC)cc2)nn1` was tested. Which IRF reporter did it give?
**A.** 1.2 ± 0.26

**Q.** With `Cc1cn(-c2cc(NC(=O)c3ccc(C)c(Nc4nccc(-c5cnccn5)n4)c3)cc(C(F)(F)F)c2)cn1` as the compound, how does the IRF reporter read?
**A.** 0.943 ± 0.11

**Q.** How did the IRF reporter turn out when `CCN1CCN(c2nc3c(c(=O)[nH]c(=O)n3C)n2CC(O)COc2cc(C)ccc2C(C)C)CC1` (stereo not given) was run?
**A.** 1.38 ± 0.14

**Q.** How did the IRF reporter turn out when `Cc1cc(C(O)CCNC(=O)COc2cccc3c2OC(C)(C)C3)c(C)o1` (stereo not given) was run?
**A.** 0.992 ± 0.051

**Q.** Which IRF reporter does the source give for `CCOC(=O)Cc1nnnn1C` here?
**A.** 1.14 ± 0.15

**Q.** With `CC[C@@]1(O)C(=O)OCc2c1cc1n(c2=O)Cc2cc3c(CN(C)C)c(O)ccc3nc2-1.Cl` as the compound, how does the IRF reporter read?
**A.** 2.89 ± 0.17

**Q.** How did the IRF reporter turn out when `O=C(C=Cc1ccc(-c2cccc(Cl)c2)o1)c1ccc(Cl)cc1` was run?
**A.** 0.896 ± 0.058

**Q.** `COc1ccc(C(=O)Oc2ccc(-c3ccc(C)cc3)cc2)cc1OC` was tested. Which IRF reporter did it give?
**A.** 1.22 ± 0.09

**Q.** How did the IRF reporter turn out when `C#Cc1cccc(Nc2ncnc3cc(OC)c(OCCCCCCC(=O)NO)cc23)c1` was run?
**A.** 0.43 ± 0.029

**Q.** For `O=Cc1ccc(OCc2cccc([N+](=O)[O-])c2)c(Br)c1`, which IRF reporter is on record?
**A.** 1.4 ± 0.09

**Q.** `O=C(CSc1nc(-c2ccccc2)c(-c2ccccc2)o1)N1CCOCC1` was tested. Which IRF reporter did it give?
**A.** 1.31 ± 0.11

**Q.** How did the IRF reporter turn out when `CN(C)c1ccc(C2N(C)c3ccccc3N2C)cc1` was run?
**A.** 1.88 ± 0.23

**Q.** How did the IRF reporter turn out when `CC(C)(C)C1(O)CC(C(F)(F)F)=NN1C(=O)c1cccc([N+](=O)[O-])c1` (stereo not given) was run?
**A.** 1.48 ± 0.27

**Q.** For `COc1ccc([N+](=O)[O-])cc1NC(=O)c1ccccc1SC`, which IRF reporter is on record?
**A.** 1.03 ± 0.23

**Q.** How did the IRF reporter turn out when `CC(=O)c1cc(Cl)ccc1OC(=O)c1ccccc1Cl` was run?
**A.** 1.63 ± 0.12
